What all share (test): DAPPL (digital affinity profiling via proximity ligation, sequencing); 10 mM Tris-HCl pH 7.5, 50 mM NaCl, 1 mM DTT, 4% glycerol, room temperature, 30 min; GST-TFs on glutathione beads, 16-mer random dsDNA library, 0.1% formaldehyde crosslink after washing; high values mean tight binding
For experiment [1], the target named is T1, FEV (Homo sapiens, UniProt Q99581 1-238).
T1 sequence: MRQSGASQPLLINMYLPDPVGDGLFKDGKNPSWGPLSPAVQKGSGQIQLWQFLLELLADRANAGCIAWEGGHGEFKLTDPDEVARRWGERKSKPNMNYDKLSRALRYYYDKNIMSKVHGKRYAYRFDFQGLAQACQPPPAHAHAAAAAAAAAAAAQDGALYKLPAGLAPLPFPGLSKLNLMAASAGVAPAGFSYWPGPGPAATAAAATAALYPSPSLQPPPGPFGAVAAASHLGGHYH
Conditions: protein: recombinant; tags: N-terminal GST; dsDNA, one strand shown. In a few lines: (§1)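 Binding signal is each hexamer's read frequency for a factor divided by its frequency in the tag-only sample. The factors were GST-fused human transcription factors from yeast, captured on glutathione beads, DNA-barcoded and pooled with that sample. Pools were incubated with 200 nmole of a random double-stranded 16-mer DNA library in Tris/NaCl/DTT/glycerol buffer at room temperature for 30 min, then washed, crosslinked with 0.1% formaldehyde, proximity-ligated with BsaI/T4 ligase (1 h, 37 °C), PCR-amplified and sequenced on an Illumina NextSeq500.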

Experiment [2] has as its target ETV5 (Homo sapiens, UniProt P41161 1-510). Conditions: protein: recombinant; tags: N-terminal GST; dsDNA, one strand shown. In a few lines: as §1
Experiment [3] has as its target HSF1 (Homo sapiens, UniProt Q00613 1-529). Conditions: protein: recombinant; tags: N-terminal GST; chain copies: 3; dsDNA, one strand shown. In a few lines:
as §1

The target in experiment [4] is T2, SPIC (Homo sapiens, UniProt Q8N5J4 1-248).
T2 sequence: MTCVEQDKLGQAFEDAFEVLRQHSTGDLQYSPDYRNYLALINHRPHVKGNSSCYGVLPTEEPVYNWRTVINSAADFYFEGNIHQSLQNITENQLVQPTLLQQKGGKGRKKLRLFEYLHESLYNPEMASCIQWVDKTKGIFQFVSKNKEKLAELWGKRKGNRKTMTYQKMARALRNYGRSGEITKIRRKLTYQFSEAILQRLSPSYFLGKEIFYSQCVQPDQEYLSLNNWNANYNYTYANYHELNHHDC
Conditions: protein: recombinant; tags: N-terminal GST; dsDNA, one strand shown. The gist of the method:
as §1

In experiment [5] the target is T3, ELK4 (Homo sapiens, UniProt P28324-2 1-405).
T3 sequence: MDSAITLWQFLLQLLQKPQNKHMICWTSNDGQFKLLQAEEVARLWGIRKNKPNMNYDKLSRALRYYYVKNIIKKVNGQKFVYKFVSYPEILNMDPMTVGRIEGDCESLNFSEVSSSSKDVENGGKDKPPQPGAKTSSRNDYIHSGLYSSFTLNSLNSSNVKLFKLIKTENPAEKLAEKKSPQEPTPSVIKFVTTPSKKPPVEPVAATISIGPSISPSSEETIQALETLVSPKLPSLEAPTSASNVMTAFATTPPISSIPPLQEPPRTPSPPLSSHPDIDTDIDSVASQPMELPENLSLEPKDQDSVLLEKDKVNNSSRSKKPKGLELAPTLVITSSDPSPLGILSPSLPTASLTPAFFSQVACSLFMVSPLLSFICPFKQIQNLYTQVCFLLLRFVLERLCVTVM
Conditions: protein: recombinant; tags: N-terminal GST; dsDNA, one strand shown. The gist of the method:
as §1

For experiment [6], the target named is T4, ELF3 (Homo sapiens, UniProt P78545 1-371).
T4 sequence: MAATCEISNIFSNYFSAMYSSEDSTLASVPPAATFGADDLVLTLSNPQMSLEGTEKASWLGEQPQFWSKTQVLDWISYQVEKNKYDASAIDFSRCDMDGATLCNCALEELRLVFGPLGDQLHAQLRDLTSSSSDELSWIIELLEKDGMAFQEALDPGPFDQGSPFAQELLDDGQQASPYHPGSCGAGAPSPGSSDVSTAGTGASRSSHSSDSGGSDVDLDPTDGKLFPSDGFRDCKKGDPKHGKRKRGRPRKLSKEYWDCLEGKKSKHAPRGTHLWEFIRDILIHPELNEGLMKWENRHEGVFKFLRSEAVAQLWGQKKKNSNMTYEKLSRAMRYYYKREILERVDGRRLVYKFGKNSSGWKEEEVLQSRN
Conditions: protein: recombinant; tags: N-terminal GST; dsDNA, one strand shown. In a few lines:
as §1

The target of experiment [7] is CRX (Homo sapiens, UniProt O43186 1-299). Conditions: protein: recombinant; tags: N-terminal GST; dsDNA, one strand shown. The gist of the method:
as §1

Experiment [8] concerns the target ETV1 (Homo sapiens, UniProt P50549 1-477). Conditions: protein: recombinant; tags: N-terminal GST; dsDNA, one strand shown. The gist of the method: as §1
For experiment [9], the target named is ELF4 (Homo sapiens, UniProt Q99607 1-663). Conditions: protein: recombinant; tags: N-terminal GST; dsDNA, one strand shown. In a few lines:
as §1

Experiment [10] concerns the target T5, ETV2 (Homo sapiens, UniProt O00321 1-342).
T5 sequence: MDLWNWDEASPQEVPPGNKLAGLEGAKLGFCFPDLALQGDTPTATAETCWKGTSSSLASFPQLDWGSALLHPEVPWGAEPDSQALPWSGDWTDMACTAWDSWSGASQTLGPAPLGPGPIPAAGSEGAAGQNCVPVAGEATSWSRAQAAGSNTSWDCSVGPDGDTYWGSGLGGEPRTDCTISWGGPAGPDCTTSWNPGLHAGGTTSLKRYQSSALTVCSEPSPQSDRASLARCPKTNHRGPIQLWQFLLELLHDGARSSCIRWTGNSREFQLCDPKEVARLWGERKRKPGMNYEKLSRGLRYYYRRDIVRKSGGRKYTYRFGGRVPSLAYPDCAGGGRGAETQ
Conditions: protein: recombinant; tags: N-terminal GST; dsDNA, one strand shown. The gist of the method: as §1

Sequence of HSF1 (Q00613 whole entry): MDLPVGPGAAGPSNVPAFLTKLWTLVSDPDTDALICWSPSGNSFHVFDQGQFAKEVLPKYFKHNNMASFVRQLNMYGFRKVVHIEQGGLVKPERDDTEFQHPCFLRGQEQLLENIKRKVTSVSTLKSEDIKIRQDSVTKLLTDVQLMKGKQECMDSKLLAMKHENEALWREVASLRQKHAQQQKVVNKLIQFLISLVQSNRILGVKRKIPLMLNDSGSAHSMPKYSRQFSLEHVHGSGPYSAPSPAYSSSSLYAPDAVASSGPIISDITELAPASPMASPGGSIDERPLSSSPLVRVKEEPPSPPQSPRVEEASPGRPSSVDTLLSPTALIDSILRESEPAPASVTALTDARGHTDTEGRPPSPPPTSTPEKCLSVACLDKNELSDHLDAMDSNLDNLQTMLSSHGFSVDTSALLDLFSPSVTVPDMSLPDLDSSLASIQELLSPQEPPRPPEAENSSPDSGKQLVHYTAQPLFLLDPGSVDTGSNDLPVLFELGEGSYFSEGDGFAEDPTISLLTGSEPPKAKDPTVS
Sequence of ETV5 (P41161 whole entry): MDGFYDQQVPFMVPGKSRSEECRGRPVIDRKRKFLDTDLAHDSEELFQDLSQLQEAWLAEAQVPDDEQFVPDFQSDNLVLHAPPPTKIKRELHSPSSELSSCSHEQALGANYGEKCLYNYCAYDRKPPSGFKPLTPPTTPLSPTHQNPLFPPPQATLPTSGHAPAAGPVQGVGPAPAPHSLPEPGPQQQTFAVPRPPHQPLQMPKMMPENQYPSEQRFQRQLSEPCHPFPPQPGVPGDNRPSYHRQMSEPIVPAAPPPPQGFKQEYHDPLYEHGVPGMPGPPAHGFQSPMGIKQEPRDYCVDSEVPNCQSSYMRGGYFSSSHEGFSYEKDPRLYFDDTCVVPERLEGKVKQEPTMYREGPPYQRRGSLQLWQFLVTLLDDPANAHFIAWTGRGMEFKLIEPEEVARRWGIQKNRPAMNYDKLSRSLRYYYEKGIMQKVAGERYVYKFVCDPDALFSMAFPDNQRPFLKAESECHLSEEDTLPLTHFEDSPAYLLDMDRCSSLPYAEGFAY
Sequence of CRX (O43186 whole entry): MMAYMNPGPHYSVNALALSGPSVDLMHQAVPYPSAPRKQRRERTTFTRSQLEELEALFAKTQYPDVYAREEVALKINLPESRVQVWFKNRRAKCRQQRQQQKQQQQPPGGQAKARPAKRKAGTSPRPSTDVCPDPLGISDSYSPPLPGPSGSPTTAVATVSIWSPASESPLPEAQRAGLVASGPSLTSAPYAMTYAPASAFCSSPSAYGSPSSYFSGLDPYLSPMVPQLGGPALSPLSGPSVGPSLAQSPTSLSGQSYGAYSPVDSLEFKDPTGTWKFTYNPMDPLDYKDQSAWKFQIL
Sequence of ETV1 (P50549 whole entry): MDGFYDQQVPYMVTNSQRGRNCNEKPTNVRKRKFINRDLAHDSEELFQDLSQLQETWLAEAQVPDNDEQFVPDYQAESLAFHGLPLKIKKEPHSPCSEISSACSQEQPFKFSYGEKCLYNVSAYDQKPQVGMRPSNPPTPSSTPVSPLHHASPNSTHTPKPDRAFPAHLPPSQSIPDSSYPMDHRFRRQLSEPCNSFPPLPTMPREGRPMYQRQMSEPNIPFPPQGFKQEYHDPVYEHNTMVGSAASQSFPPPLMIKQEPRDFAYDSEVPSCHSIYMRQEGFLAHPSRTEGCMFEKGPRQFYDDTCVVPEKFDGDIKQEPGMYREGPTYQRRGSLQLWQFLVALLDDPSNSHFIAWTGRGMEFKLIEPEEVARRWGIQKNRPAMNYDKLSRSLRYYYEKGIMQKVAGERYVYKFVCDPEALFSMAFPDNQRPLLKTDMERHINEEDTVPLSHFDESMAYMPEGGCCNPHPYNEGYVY
Sequence of ELF4 (Q99607 whole entry): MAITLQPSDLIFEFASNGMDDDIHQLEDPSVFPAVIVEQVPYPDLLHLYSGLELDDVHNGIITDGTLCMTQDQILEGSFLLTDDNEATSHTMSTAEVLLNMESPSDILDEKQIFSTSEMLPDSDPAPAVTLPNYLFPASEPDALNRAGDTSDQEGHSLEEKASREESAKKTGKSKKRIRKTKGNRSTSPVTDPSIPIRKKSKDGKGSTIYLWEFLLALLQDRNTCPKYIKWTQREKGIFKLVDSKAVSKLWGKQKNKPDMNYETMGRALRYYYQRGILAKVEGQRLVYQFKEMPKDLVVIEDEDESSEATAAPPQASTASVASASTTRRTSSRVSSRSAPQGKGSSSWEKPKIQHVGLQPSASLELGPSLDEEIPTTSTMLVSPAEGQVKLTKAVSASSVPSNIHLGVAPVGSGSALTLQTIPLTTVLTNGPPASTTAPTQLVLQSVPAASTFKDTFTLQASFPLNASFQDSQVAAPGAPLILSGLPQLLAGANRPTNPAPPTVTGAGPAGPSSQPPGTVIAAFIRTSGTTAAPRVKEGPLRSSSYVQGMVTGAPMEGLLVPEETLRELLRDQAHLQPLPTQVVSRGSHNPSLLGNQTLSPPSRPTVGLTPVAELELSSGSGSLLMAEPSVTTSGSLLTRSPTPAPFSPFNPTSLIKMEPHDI

As for AAAGCC, the binding signal in experiment [1] was 1.03 fold enrichment (6-mer frequency, TF over GST control); in experiment [2], 1.02 fold enrichment (6-mer frequency, TF over GST control); in experiment [3], 1.14 fold enrichment (6-mer frequency, TF over GST control); in [4] it was 1.14 fold enrichment (6-mer frequency, TF over GST control); in [5], 1.02 fold enrichment (6-mer frequency, TF over GST control); in experiment [6] it was 1.01 fold enrichment (6-mer frequency, TF over GST control). Further, the binding signal in experiment [7] is 1.42 fold enrichment (6-mer frequency, TF over GST control); in experiment [8] it was 1.03 fold enrichment (6-mer frequency, TF over GST control).

With AACGTC, the binding signal in [1] was 1.06 fold enrichment (6-mer frequency, TF over GST control); in experiment [2], 1.04 fold enrichment (6-mer frequency, TF over GST control); in experiment [3], 1.01 fold enrichment (6-mer frequency, TF over GST control); in experiment [4], 1.13 fold enrichment (6-mer frequency, TF over GST control); in experiment [9], 1.09 fold enrichment (6-mer frequency, TF over GST control); in experiment [6], 1.13 fold enrichment (6-mer frequency, TF over GST control). In addition, the binding signal in [8] was 1.11 fold enrichment (6-mer frequency, TF over GST control).

For the sequence TCAAAT, the binding signal is 1.1 fold enrichment (6-mer frequency, TF over GST control) in experiment [1]; 1.09 fold enrichment (6-mer frequency, TF over GST control) in experiment [2]; 1.15 fold enrichment (6-mer frequency, TF over GST control) in experiment [3]; 1.12 fold enrichment (6-mer frequency, TF over GST control) in experiment [4]; 1.04 fold enrichment (6-mer frequency, TF over GST control) in experiment [5]; 1.1 fold enrichment (6-mer frequency, TF over GST control) in [10]. The binding signal in [6] is 1.15 fold enrichment (6-mer frequency, TF over GST control); in [7], 1.32 fold enrichment (6-mer frequency, TF over GST control); in experiment [8], 1.13 fold enrichment (6-mer frequency, TF over GST control).

As for TCATCG, the binding signal in experiment [2] was 1 fold enrichment (6-mer frequency, TF over GST control); in [3], 1.12 fold enrichment (6-mer frequency, TF over GST control); in experiment [4], 1.05 fold enrichment (6-mer frequency, TF over GST control); in experiment [5] it was 1.05 fold enrichment (6-mer frequency, TF over GST control); in [7] it was 1.05 fold enrichment (6-mer frequency, TF over GST control); in experiment [8], 1.03 fold enrichment (6-mer frequency, TF over GST control).

Regarding AACGTA, the binding signal in [2] is 1.04 fold enrichment (6-mer frequency, TF over GST control); in experiment [3], 1.03 fold enrichment (6-mer frequency, TF over GST control); in experiment [4], 1.02 fold enrichment (6-mer frequency, TF over GST control); in [9], 1.03 fold enrichment (6-mer frequency, TF over GST control); in experiment [10], 1.01 fold enrichment (6-mer frequency, TF over GST control); in experiment [6], 1.01 fold enrichment (6-mer frequency, TF over GST control). In addition, in [8], the binding signal was 1.06 fold enrichment (6-mer frequency, TF over GST control).

ACGATC: the binding signal in experiment [1] was 1.07 fold enrichment (6-mer frequency, TF over GST control); in [2], 1.06 fold enrichment (6-mer frequency, TF over GST control); in [3] it was 1.15 fold enrichment (6-mer frequency, TF over GST control); in experiment [4], 1.02 fold enrichment (6-mer frequency, TF over GST control); in experiment [9], 1.08 fold enrichment (6-mer frequency, TF over GST control); in [10], 1.09 fold enrichment (6-mer frequency, TF over GST control). The binding signal in experiment [6] was 1.04 fold enrichment (6-mer frequency, TF over GST control); in experiment [7], 1.14 fold enrichment (6-mer frequency, TF over GST control); in experiment [8] it was 1.05 fold enrichment (6-mer frequency, TF over GST control).

AAATCG: the binding signal in [1] is 1 fold enrichment (6-mer frequency, TF over GST control); in [2] it was 1.04 fold enrichment (6-mer frequency, TF over GST control); in experiment [3] it was 1.18 fold enrichment (6-mer frequency, TF over GST control); in [4] it was 1 fold enrichment (6-mer frequency, TF over GST control); in experiment [9], 1.11 fold enrichment (6-mer frequency, TF over GST control); in experiment [6], 1.03 fold enrichment (6-mer frequency, TF over GST control). Further, the binding signal in [7] was 1.26 fold enrichment (6-mer frequency, TF over GST control); in experiment [8], 1.05 fold enrichment (6-mer frequency, TF over GST control).

For GCTCTG, the binding signal in experiment [1] is 1.25 fold enrichment (6-mer frequency, TF over GST control); in experiment [2] it was 1.15 fold enrichment (6-mer frequency, TF over GST control); in experiment [3] it was 1.08 fold enrichment (6-mer frequency, TF over GST control); in [4] it was 1.18 fold enrichment (6-mer frequency, TF over GST control); in experiment [9], 1.17 fold enrichment (6-mer frequency, TF over GST control); in experiment [10] it was 1 fold enrichment (6-mer frequency, TF over GST control). The binding signal in experiment [6] is 1.04 fold enrichment (6-mer frequency, TF over GST control); in experiment [8], 1.28 fold enrichment (6-mer frequency, TF over GST control).

The values are drawn from paper PMC7862700, “An all-to-all approach to the identification of sequence-specific readers for epigenetic DNA modifications on cytosine”.
